Where “and” joins values, the source holds several entries; their conditions need not be identical. Identical values can stand only once. The whole screen tested about 5,500 compounds, of which about 2,000 (36%) were called active. About 18% were inconclusive and are not listed. The list shows a part of the results. Values without a mark were called inactive. Rule as the data show it: active = normalized growth mostly below about 0.91 (no sharp cut-off); inconclusive = no clear call, values can overlap the other calls; inactive = mostly above about 0.92.
Assay: chemical genetic growth profiling, strain panel (AID 1159580);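 also: tested at 20 µM; growth read once vehicle control cultures reached saturation at 30 °C; 1 = growth at the plate median or of vehicle wells; lower values mean less growth of the strain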
Conditions: S. cerevisiae deletion strains, growth OD

Question: With `CC(=O)Oc1ccc2c(c1)CCC1C2CC[C@]2(C)C(=O)CCC12` (some centres undefined) as the molecule, how does the normalized growth (locus YAL013W, strain DEP1, stronger effect = lower value) read?
Answer: 0.985

Question: And the normalized growth (locus YAL021C, strain ccr4, stronger effect = lower value)?
Answer: 0.995

Question: And the normalized growth (locus YAL026C, strain drs2, stronger effect = lower value)?
Answer: 0.992

Question: What about the normalized growth (locus YAL030W, strain snc1, stronger effect = lower value) of the same molecule?
Answer: 0.972

Question: What about the normalized growth (locus YBL061C, strain skt5, stronger effect = lower value) of the same molecule?
Answer: 0.987

Question: And the normalized growth (locus YBR009C, strain hhf1, stronger effect = lower value)?
Answer: 0.986

Question: And the normalized growth (locus YBR021W, strain FUR4, stronger effect = lower value)?
Answer: 0.961

Question: And the normalized growth (locus YBR023C, strain chs3, stronger effect = lower value)?
Answer: 0.985

Question: What about the normalized growth (locus YBR171W, strain sec66, stronger effect = lower value) of the same molecule?
Answer: 0.963

Question: What about the normalized growth (locus YBR229C, strain ROT2, stronger effect = lower value) of the same molecule?
Answer: 1

Question: And the normalized growth (locus YBR231C, strain swc5, stronger effect = lower value)?
Answer: 0.984

Question: What about the normalized growth (locus YBR279W, strain paf1, stronger effect = lower value) of the same molecule?
Answer: 0.98

Question: What about the normalized growth (locus YCL011C, strain gbp2, stronger effect = lower value) of the same molecule?
Answer: 0.994

Question: What about the normalized growth (locus YCL016C, strain dcc1, stronger effect = lower value) of the same molecule?
Answer: 0.997

Question: And the normalized growth (locus YCL029C, strain bik1, stronger effect = lower value)?
Answer: 1.03

Question: What about the normalized growth (locus YCL061C, strain MRC1, stronger effect = lower value) of the same molecule?
Answer: 0.985

Question: And the normalized growth (locus YCL069W, strain vba3, stronger effect = lower value)?
Answer: 0.986

Question: And the normalized growth (locus YCR088W, strain abp1, stronger effect = lower value)?
Answer: 0.979

Question: What about the normalized growth (locus YDL005C, strain med2, stronger effect = lower value) of the same molecule?
Answer: 0.959

Question: And the normalized growth (locus YDL035C, strain GPR1, stronger effect = lower value)?
Answer: 0.957

Question: What about the normalized growth (locus YDL040C, strain nat1, stronger effect = lower value) of the same molecule?
Answer: 0.989

Question: And the normalized growth (locus YDL074C, strain BRE1, stronger effect = lower value)?
Answer: 0.911

Question: And the normalized growth (locus YDL101C, strain DUN1, stronger effect = lower value)?
Answer: 1

Question: And the normalized growth (locus YDL134C, strain PPH21, stronger effect = lower value)?
Answer: 0.977

Question: What about the normalized growth (locus YDL185W, strain tfp1, stronger effect = lower value) of the same molecule?
Answer: 1

Question: What about the normalized growth (locus YDL192W, strain arf1, stronger effect = lower value) of the same molecule?
Answer: 1.01

Question: What about the normalized growth (locus YDR001C, strain nth1, stronger effect = lower value) of the same molecule?
Answer: 0.985

Question: And the normalized growth (locus YDR069C, strain doa4, stronger effect = lower value)?
Answer: 0.969

Question: And the normalized growth (locus YDR101C, strain arx1, stronger effect = lower value)?
Answer: 1.02

Question: What about the normalized growth (locus YDR137W, strain rgp1, stronger effect = lower value) of the same molecule?
Answer: 0.808 (active)

Question: What about the normalized growth (locus YDR150W, strain NUM1, stronger effect = lower value) of the same molecule?
Answer: 0.994

Question: What about the normalized growth (locus YDR159W, strain sac3, stronger effect = lower value) of the same molecule?
Answer: 0.979

Question: And the normalized growth (locus YDR162C, strain NBP2, stronger effect = lower value)?
Answer: 0.998

Question: What about the normalized growth (locus YDR195W, strain ref2) of the same molecule?
Answer: 0.942

Question: What about the normalized growth (locus YDR297W, strain sur2, stronger effect = lower value) of the same molecule?
Answer: 0.99

Question: And the normalized growth (locus YDR318W, strain mcm21, stronger effect = lower value)?
Answer: 1.01

Question: And the normalized growth (locus YDR334W, strain swr1, stronger effect = lower value)?
Answer: 0.984

Question: And the normalized growth (locus YDR335W, strain msn5, stronger effect = lower value)?
Answer: 0.992

Question: What about the normalized growth (locus YDR388W, stronger effect = lower value) of the same molecule?
Answer: 1.02

Question: What about the normalized growth (locus YDR392W, strain spt3, stronger effect = lower value) of the same molecule?
Answer: 1.03

Question: What about the normalized growth (locus YDR502C, strain sam2, stronger effect = lower value) of the same molecule?
Answer: 1.01

Question: And the normalized growth (locus YEL003W, strain gim4, stronger effect = lower value)?
Answer: 0.988

Question: And the normalized growth (locus YEL037C, strain rad23, stronger effect = lower value)?
Answer: 0.989

Question: What about the normalized growth (locus YEL061C, strain CIN8 (second series), stronger effect = lower value) of the same molecule?
Answer: 0.977

Question: And the normalized growth (locus YEL061C, strain CIN8, stronger effect = lower value)?
Answer: 0.998

Question: What about the normalized growth (locus YER015W, strain faa2, stronger effect = lower value) of the same molecule?
Answer: 0.964

Question: What about the normalized growth (locus YER016W, strain bim1, stronger effect = lower value) of the same molecule?
Answer: 0.991

Question: And the normalized growth (locus YER110C, stronger effect = lower value)?
Answer: 1.01

Question: And the normalized growth (locus YER111C, strain swi4, stronger effect = lower value)?
Answer: 0.96

Question: And the normalized growth (locus YER155C, strain BEM2 (second series), stronger effect = lower value)?
Answer: 0.923

Question: And the normalized growth (locus YER155C, strain BEM2, stronger effect = lower value)?
Answer: 1.02

Question: What about the normalized growth (locus YER167W, strain BCK2, stronger effect = lower value) of the same molecule?
Answer: 1.02

Question: What about the normalized growth (locus YFR010W, strain ubp6, stronger effect = lower value) of the same molecule?
Answer: 0.985

Question: And the normalized growth (locus YGL078C, strain dbp3, stronger effect = lower value)?
Answer: 1.02

Question: And the normalized growth (locus YGL086W, strain mad1, stronger effect = lower value)?
Answer: 1

Question: And the normalized growth (locus YGL167C, strain pmr1, stronger effect = lower value)?
Answer: 0.98

Question: And the normalized growth (locus YGL173C, strain kem1, stronger effect = lower value)?
Answer: 0.981

Question: And the normalized growth (locus YGL227W, strain vid30, stronger effect = lower value)?
Answer: 0.987

Question: What about the normalized growth (locus YGL240W, strain doc1, stronger effect = lower value) of the same molecule?
Answer: 0.95

Question: And the normalized growth (locus YGL248W, strain PDE1, stronger effect = lower value)?
Answer: 0.949

Question: What about the normalized growth (locus YGL253W, strain hxk2, stronger effect = lower value) of the same molecule?
Answer: 0.995

Question: And the normalized growth (locus YGR135W, strain pre9, stronger effect = lower value)?
Answer: 1.01

Question: What about the normalized growth (locus YGR229C, strain SMI1, stronger effect = lower value) of the same molecule?
Answer: 1.03

Question: And the normalized growth (locus YGR252W, strain gcn5, stronger effect = lower value)?
Answer: 0.887

Question: And the normalized growth (locus YHR013C, strain ard1, stronger effect = lower value)?
Answer: 1

Question: And the normalized growth (locus YHR027C, strain rpn1, stronger effect = lower value)?
Answer: 0.969

Question: What about the normalized growth (locus YHR030C, strain SLT2, stronger effect = lower value) of the same molecule?
Answer: 1.01 and 0.944

Question: And the normalized growth (locus YHR079C, strain IRE1 (second series), stronger effect = lower value)?
Answer: 1.02

Question: And the normalized growth (locus YHR079C, strain IRE1, stronger effect = lower value)?
Answer: 0.933

Question: What about the normalized growth (locus YHR094C, strain hxt1, stronger effect = lower value) of the same molecule?
Answer: 1.02

Question: And the normalized growth (locus YHR129C, strain ARP1, stronger effect = lower value)?
Answer: 1.01

Question: And the normalized growth (locus YHR142W, strain chs7, stronger effect = lower value)?
Answer: 0.978

Question: And the normalized growth (locus YHR200W, strain rpn10, stronger effect = lower value)?
Answer: 1.02

Question: What about the normalized growth (locus YIL066C, strain RNR3, stronger effect = lower value) of the same molecule?
Answer: 0.944

Question: And the normalized growth (locus YIL073C, strain SPO22, stronger effect = lower value)?
Answer: 0.921

Question: And the normalized growth (locus YIL125W, strain kgd1, stronger effect = lower value)?
Answer: 1.01

Question: And the normalized growth (locus YIR030C, strain dcg1, stronger effect = lower value)?
Answer: 1.02

Question: And the normalized growth (locus YJL092W, strain hpr5, stronger effect = lower value)?
Answer: 0.981

Question: What about the normalized growth (locus YJL095W, strain BCK1 (second series), stronger effect = lower value) of the same molecule?
Answer: 0.985

Question: What about the normalized growth (locus YJL095W, strain BCK1, stronger effect = lower value) of the same molecule?
Answer: 0.92 and 0.928

Question: And the normalized growth (locus YJL115W, strain asf1, stronger effect = lower value)?
Answer: 0.978

Question: And the normalized growth (locus YJL129C, strain trk1, stronger effect = lower value)?
Answer: 0.984

Question: And the normalized growth (locus YJL134W, strain LCB3, stronger effect = lower value)?
Answer: 1.01

Question: What about the normalized growth (locus YJL154C, strain vps35, stronger effect = lower value) of the same molecule?
Answer: 0.979

Question: And the normalized growth (locus YJL164C, strain tpk1, stronger effect = lower value)?
Answer: 0.996

Question: What about the normalized growth (locus YJL166W, strain qcr8, stronger effect = lower value) of the same molecule?
Answer: 0.96

Question: What about the normalized growth (locus YJL168C, strain set2, stronger effect = lower value) of the same molecule?
Answer: 1.01

Question: What about the normalized growth (locus YJL187C, strain SWE1 (second series), stronger effect = lower value) of the same molecule?
Answer: 0.969

Question: What about the normalized growth (locus YJL187C, strain SWE1, stronger effect = lower value) of the same molecule?
Answer: 0.981

Reference: PubChem BioAssay AID1159580 (chemical genetic matrix, 2015)
